Measured values taken from PubChem BioAssay AID686940 (The Scripps Research Institute Molecular Screening Center, 2013).
The campaign covered roughly 370,000 compounds. About 2,600 (0.7%) were called active. What follows is part of a selection rich in actives, with near analogues and random picks from the rest. A number with no mark means an inactive call.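 The calls were made as follows: active = inhibition above a per-plate cutoff, mean inhibition of test wells between control levels plus 3 SD (cut at about 38% in these data); inactive = the rest.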

What follows are compounds tested against COUP transcription factor 2 (Homo sapiens) (UniProt P24468) (assay: COUP-TFII reporter suppression in human cells – cell-based, luciferase reporter, HEK293T, luminescence, primary screen (AID 686940;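 also: cells cotransfected with COUP-TFII expression vector driving the NGFI-A reporter; 0% = median of COUP-TF2 test wells and 100% = reporter-only cells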)). Settings: HEK293T NGFI-A luciferase reporter, at 8.6 µM, hits give high values.
Chain of COUP transcription factor 2 (Homo sapiens) (P24468 whole entry, looked up): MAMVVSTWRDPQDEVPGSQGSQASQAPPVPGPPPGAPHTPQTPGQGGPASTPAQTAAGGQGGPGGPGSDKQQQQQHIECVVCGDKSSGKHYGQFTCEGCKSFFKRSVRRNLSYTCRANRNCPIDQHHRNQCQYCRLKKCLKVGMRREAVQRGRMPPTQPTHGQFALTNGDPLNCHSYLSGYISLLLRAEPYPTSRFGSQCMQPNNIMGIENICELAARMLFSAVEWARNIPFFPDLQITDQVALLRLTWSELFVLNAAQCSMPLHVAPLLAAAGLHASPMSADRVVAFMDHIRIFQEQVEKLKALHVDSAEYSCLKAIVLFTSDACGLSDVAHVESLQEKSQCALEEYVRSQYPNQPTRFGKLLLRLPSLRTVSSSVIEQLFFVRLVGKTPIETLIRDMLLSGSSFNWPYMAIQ
In the case of `C=CCOc1ccc(C(=O)Nc2ccccc2C(=O)N2CCCC2)cc1`, the inhibition is reported as -20.6%. In the case of `COc1ccc(C(=O)Nc2nc(-c3ccc(S(=O)(=O)N4CCOCC4)cc3)cs2)cc1`, the inhibition is reported as 70.8% (active). Compound `CCn1c(=O)n2n(c1=O)[C@@]1(C=C3CCCC[C@H]32)N=C(NC(=O)c2ccccc2)N(Cc2ccccc2)[C@H]1Cc1ccccc1` has an inhibition of 22.3%. `CCc1ccccc1NC(=O)c1cc(-c2ccc3c(c2)OCO3)on1` gave an inhibition of -0.24%. For `Cc1ccc(CN2CCCCC(NC(=O)C3CCCCC3)C2=O)cc1` (stereo not drawn), the inhibition was 2.64%. For `CCOC(=O)[C@]12CCCC=C1N(Cc1ccc(OC)cc1)C(=O)[C@@H]2CC(=O)N1CCOCC1`, the inhibition was 11.8%. In the case of `COc1cccc(CSc2nnc(-c3cccnc3)n2Cc2ccccc2)c1`, the inhibition is reported as 14.1%. `COc1ccc(CN(CCN2CCOCC2)C(=O)c2ccc(C)cc2)cc1OC` gave an inhibition of -7.96%. Work on `C[C@@H]1ON(C)[C@H]2C[C@H]3c4[nH]c5cccc(-c6ccc7c(c6)OCO7)c5c4CCN3C[C@@H]12` yielded an inhibition of -15.3%. `COC(=O)c1ccc(C(=O)NC2CC(C)(C)Cc3c2cnn3-c2ccc(F)cc2)nc1` (stereo not drawn) was tested, and the inhibition was -4.63%. Work on `O=S1(=O)c2c(cccc2N2CCSCC2)Oc2ccccc2CN1Cc1cn(Cc2ccc(F)cc2)nn1` yielded an inhibition of -4.53%. `COC(=O)[C@H](C(C)C)N(CCc1cn(Cc2ccccc2)nn1)S(=O)(=O)c1ccc(F)cc1Br` gave an inhibition of -0.51%. Work on `Cc1ccc(Cn2cc(COC(=O)N(C)Cc3ccccc3)nn2)cc1` yielded an inhibition of 4.98%. `O=C(c1ccccc1)c1ccc(-c2ccccc2C(=O)NC2CCCCN(Cc3ccc(Cl)cc3)C2=O)cc1` (stereo not drawn) gave an inhibition of -10.4%. With `CC(=O)Nc1c(-c2ccc(C)cc2)nc2ccc(Cl)cn12` the inhibition was -17.9%. Compound `C=CCN(Cc1ccc2c(c1)OCO2)C(C#CC1CC1)C(C)(C)C` (stereo not drawn) has an inhibition of 9.73%. Work on `COc1ccc(-c2nnc(SCC(=O)c3ccc4c(c3)OCCO4)o2)cc1` yielded an inhibition of 17.8%. Compound `CC(CCN1CCC(C(O)(c2ccccc2)c2ccccc2)CC1)Oc1ccc(C(F)(F)F)cc1` (stereo not drawn) has an inhibition of 9.47%. Compound `CCSc1nsc(NC(=O)Nc2cccc(C(C)=O)c2)n1` has an inhibition of 17.5%. In the case of `Cc1ccc(C(=O)N(Cc2ccccn2)CC2CCCO2)cc1` (stereo not drawn), the inhibition is reported as -9.77%. Compound `Cc1ccc(-c2nc(C3CCCN(S(=O)(=O)c4ccc(Br)s4)C3)no2)cc1` (stereo not drawn) has an inhibition of 2.13%. `COC[C@@H]1CCCN1c1ccc2c(c1)O[C@H](C)CCN(C1CC1)S2(=O)=O` showed an inhibition of -10.8%. With `CN(c1ccc2nc3ccccc3c(=O)n2n1)C1CCCCC1` the inhibition was 88.6% (active). Work on `COC(=O)[C@]1(S(=O)(=O)c2ccccc2)C[C@@H]2ON=C(c3ccc(OC)cc3)[C@@H]2C1` yielded an inhibition of 3.59%. Work on `Cc1cc(C(=O)NNC(=O)CCC2CCCCC2)c(C)o1` yielded an inhibition of 3.17%. In the case of `CCOC(=O)[C@]12CCCCC/C=C\1N(Cc1ccc(OC)cc1)C(=O)[C@H]2CC(=O)NCCCN1CCCC1=O`, the inhibition is reported as 1.89%. With `OC[C@@H]1CN(Cc2ccc(-c3ccccc3)cc2)C[C@H](n2cnc3c(NC4CCCC4)ncnc32)O1` the inhibition was 73.9% (active). For `O=C(NC1CCC1)c1ccc(C#CC2CC2)cn1`, the inhibition was -23.3%. Work on `Cc1cc(C)nc(NC(=S)N2CCN(c3ccc(C(F)(F)F)cn3)CC2)c1` yielded an inhibition of 22.9%. Compound `Clc1c(OCCCn2ccnc2)ccc2ccccc12` has an inhibition of -3.68%. For `CCOC(=O)C1(Cc2ccccc2)CCN(Cc2cn(C(C)=O)c3ccccc23)CC1`, the inhibition was 19.5%. Work on `Fc1ccc2nc(COCc3nc4ccc(F)cc4[nH]3)[nH]c2c1` yielded an inhibition of -29.3%. Work on `CCOC(=O)[C@]12CCCCC/C=C\1N(Cc1ccc(OC)cc1)C(=O)[C@H]2CC(=O)N1CCOCC1` yielded an inhibition of 13.5%. `COC(=O)C[C@H]1CC[C@H]2[C@H](COc3ccc(NC(=O)C4CC4)cc3C(=O)N2C)O1` was tested, and the inhibition was -12.2%. `Cn1ccc(=NC=C(C#N)C#N)c2ccccc21` was tested, and the inhibition was -6.63%. For `NC(=O)c1sc2nc3c(c(-c4ccccc4)c2c1N)CCC3`, the inhibition was 57.2% (active). Work on `CCn1c(SCC(C)=O)nc2sc3c(c2c1=O)CCCC3` yielded an inhibition of -12%. With `C=CCNc1ncnc2ccc(Br)cc12` the inhibition was 48.3% (active). For `CCN(C(=O)[C@@H](C1CC1)[C@@H](O)c1ccc2ccccc2c1)c1ccccc1`, the inhibition was 8.36%. `CCn1ccnc1CN(C)C(=O)c1cc(COc2ccc(Cl)cc2OC)on1` showed an inhibition of -30.8%. In the case of `CCc1cc(-c2nnn(CCC3COCCO3)c2CC)ccc1-c1cn(Cc2ccc3ccccc3c2)nn1` (stereo not drawn), the inhibition is reported as 57.9% (active). With `CC1(C)CC(N2CCN(C(c3ccccc3)c3ccccc3)CC2)=CC(=[N+]2CCCCC2)C1` the inhibition was 85.2% (active). `CCOC(=O)C1=C(N)N2C(=O)C(C)SC2=C(C(=O)OCC)C1c1cc(OC)c(OC)c(OC)c1` (stereo not drawn) was tested, and the inhibition was -10.4%. With `CCc1cc2c(SCC(=O)Nc3ncc(Cl)c(C)c3Cl)ncnc2s1` the inhibition was 12.8%. `Cn1c(Cc2cccc3ccccc23)nnc1SCC(=O)N1CCN(c2cccc(Cl)c2)CC1` was tested, and the inhibition was 42.6% (active). In the case of `CCc1ccccc1NC(=O)CSc1nnc(-c2cccs2)o1`, the inhibition is reported as -16.3%. `CN(C(N)=NC(=O)/C=C/c1ccccc1)C(C#Cc1ccccc1)Cc1ccccc1` (stereo not drawn) gave an inhibition of 4.75%. In the case of `CCc1c(C)nc(SCC(=O)NC2CCCC2)[nH]c1=O`, the inhibition is reported as 11.9%. `Clc1ccc(-n2c(SC/C=C/c3ccccc3)nnc2-c2ccco2)cc1` was tested, and the inhibition was 13.9%. In the case of `COc1ccccc1C(=O)CSc1nnc(-c2ccccn2)n1-c1ccccc1`, the inhibition is reported as 9.59%. `Oc1ccc(/C=C/c2c(F)cccc2F)c2cccnc12` gave an inhibition of 14.9%. With `CCCCC(=O)N[C@@H]1CC[C@@]23CCCN2C(=O)CCC[C@H]3[C@H]1C` the inhibition was -2.57%. Work on `CC(=O)Nc1ccc(C(=O)Nc2cccc(S(=O)(=O)NC3=NCCC3)c2)cc1` yielded an inhibition of -6.18%. Work on `CCN(CC)S(=O)(=O)c1ccc(N(C)Cc2cccc(OC)c2OC)nc1` yielded an inhibition of 1.36%. With `CCCOc1ccc(Cc2c(Cl)nc(SC)nc2NC)cc1` the inhibition was 46.9% (active). For `O=S1(=O)c2ccc(Br)cc2OC[C@@H](Cc2ccccc2)N1Cc1cn(Cc2ccco2)nn1`, the inhibition was 8.82%. Work on `O=C(NCCc1ccc(F)cc1)c1ccc(S(=O)(=O)N2CCCCC2)cc1` yielded an inhibition of -1.06%. With `Cc1nc(CNc2ncnc3ccc(-c4ccc5c(c4)OCO5)cc23)cs1` the inhibition was 10.5%. `COc1ccc(/C=C2/SC(=O)N(CCCCCC(=O)Nc3ccccc3C(=O)O)C2=S)cc1` was tested, and the inhibition was 48% (active). For `Fc1ccc(COc2cccc(-c3n[nH]c(=S)o3)c2)cc1`, the inhibition was -3.8%. `O=C(CCC(=O)N1CCN(S(=O)(=O)c2ccc(Cl)cc2)CC1)NCc1cccc(C(F)(F)F)c1` was tested, and the inhibition was 53% (active). In the case of `O=C1C(=O)N(Cc2ccc(-c3ccsc3)cc2)c2ccc(OC(F)(F)F)cc21`, the inhibition is reported as -43.7%. With `Fc1ccc2[nH]c3c(N4CCSCC4)ncnc3c2c1` the inhibition was 45.2% (active). `Fc1ccc(-c2csc(-c3ccc(C4SCCS4)cc3)n2)cc1F` was tested, and the inhibition was 3.02%. Compound `C=CCN1[C@H](CC(C)C)COc2cccc(N3CCCC3)c2S1(=O)=O` has an inhibition of 14.6%. `CN(CCc1ccccc1)C(=O)c1cccc(NC(=O)Cc2cccc(NC(=O)C3CCCN(C(=O)C4CCC4)C3)c2)c1` (stereo not drawn) showed an inhibition of 9.42%. Work on `COc1ccc(CNC(=O)C(C)n2nc(C)c3c(C)n(-c4ccccc4)nc3c2=O)c(OC)c1` (stereo not drawn) yielded an inhibition of 10.4%. With `O=C(NC(Nc1nc2ccc([N+](=O)[O-])cc2s1)(C(F)(F)F)C(F)(F)F)c1ccccc1` the inhibition was 74.1% (active). Compound `Cc1ccccc1CN1CCCCC(NC(=O)c2cccc(C#N)c2)C1=O` (stereo not drawn) has an inhibition of -2.68%. `COc1cc(C(=O)NCc2nnc(SCC(=O)c3ccc(Cl)cc3)o2)cc(OC)c1OC` was tested, and the inhibition was 7.38%. For `C[C@H]1CCC/C=C/C(=O)c2c(O)cc(O)cc2CC(=O)O1`, the inhibition was 38.3% (active). `Cc1ccc(-n2c(SCC(=O)Nc3ccc(S(=O)(=O)Nc4nccs4)cc3)nnc2-c2ccccn2)cc1` was tested, and the inhibition was -5.91%. Work on `COc1ccc(CNC(=O)COc2cccnc2[N+](=O)[O-])cc1` yielded an inhibition of 0.02%. `O=C(CC(O)(C(F)(F)F)C(F)(F)F)Nc1ccc(Cl)c(Cl)c1` was tested, and the inhibition was 74.9% (active). Work on `COC(CNC(=O)[C@H](Cc1ccccc1)NC1(C(=O)NC2CCCCC2)CCCCC1)OC` yielded an inhibition of -36.3%. With `O=C(CNC(=O)c1ccccc1)OC(C(=O)Nc1cc([N+](=O)[O-])ccc1F)c1ccccc1` (stereo not drawn) the inhibition was 1.21%. With `Cc1ccccc1OCC(=O)Nc1ccc(N2CCN(C(=O)C(C)C)CC2)c(Cl)c1` the inhibition was 40.9% (active). `CN(CCc1ccccc1)C(=O)Cn1nc(-c2ccccc2)ccc1=O` was tested, and the inhibition was 2.95%. In the case of `COc1ccc(CN2C(=O)N3Cc4cc(OC)ccc4C3CS2(=O)=O)cc1` (stereo not drawn), the inhibition is reported as -0.26%. `O=C(CSc1nc2sc3c(c2c(=O)n1-c1ccccc1)CCCC3)NN=Cc1ccc(OCc2ccccc2)cc1` showed an inhibition of -6.12%. `CCOC(=O)CNc1nc(Cl)nc(Nc2ccc(OC)cc2OC)n1` gave an inhibition of 9.09%. With `O=C(N1CCOCC1)N1CC[C@H]2[C@H](CCCN2Cc2ccc(F)cc2)C1` the inhibition was 6.77%. `O=C(NCc1cccc(C(F)(F)F)c1)c1cccc(S(=O)(=O)N2CCN(Cc3ccccc3)CC2)c1` showed an inhibition of -3.7%.
